Source: PubChem (Broad Institute)
Y pestis TopoI: Yersinia pestis topoisomerase I inhibitors, primary screen, biochemical, cleavage product accumulation, plate reader, single point | Y. pestis Topo-I cleavage product accumulation | activity, % at 10 µM | 360,000 compounds, 0.064% hits | AID 504884, 2011; in the data active means activity above about 50%, passing the limit was not always enough
FadD28 binding: inhibitors of FadD28 bisubstrate probe binding, primary screen, biochemical, fluorescence polarization, single point; Mycobacterium tuberculosis FadD28 fatty-acid-AMP ligase; inhibition, % at 12.5 µM; 360,000 compounds, 0.22% hits; AID 588549, 2011; in the data active means inhibition above about 8.5%, passing the limit was not always enough
BioA inh: M. tuberculosis BioA enzyme inhibitors, primary screen, biochemical, plate reader, single point, HTS. purified M. tuberculosis BioA enzyme. 360,000 compounds, 0.096% hits. inhibition, % at 9.99 µM. 7,8-diaminopelargonic acid synthase BioA (Mycobacterium tuberculosis); in the data active means inhibition above about 40%
TcdB inh: TcdB glycohydrolase inhibitors, primary screen, biochemical, single point, plate reader; 350,000 compounds, 0.24% hits; inhibition, % at 9.99 µM; AID 652162, 2013; Toxin B (Clostridioides difficile), P18177; TcdB glycohydrolase enzymatic assay; in the data active means inhibition above about 10%
Numbers without * were called inactive; nt = no result given. A selection: hits, their analogues and other compounds. The true share with any hit is near 0.45%.

SMILES	Y pestis TopoI	FadD28 binding	BioA inh	TcdB inh
O=C(N[C@H]1CC[C@H](CCn2cc(-c3ccc(F)cc3)nn2)O[C@H]1CO)c1cnccn1	nt	nt	-3	0
O=C(C1CCCC1)N1CC[C@@H]2[C@H](CO)Nc3ccc(C4=CCCCC4)cc3[C@@H]21	nt	nt	nt	1
O=C1NC(=S)SC1=Cc1ccc(N(CCCl)CCCl)cc1	15	14*	-17	1
CCCCNC(=O)CCCCn1c(=S)[nH]c2c([nH]c3ccc(OC)cc32)c1=O	-1	-1	nt	1
CCCCNC(=O)C1CCN(S(=O)(=O)N2CCOCC2)CC1	7	0	0	10*
COc1ccccc1C1=NNC(=NCc2ccccc2)SC1	11	-1	nt	10*
CCNC(=O)C[C@@H]1CC[C@@H]2[C@H](COc3ccc(NC(=O)c4ccc5c(c4)OCO5)cc3C(=O)N2C)O1	nt	nt	-1	-2
Cc1ccc(S(=O)(=O)N(C)C[C@@H]2Oc3ccc(NC(=O)Nc4ccc(F)cc4)cc3C(=O)N([C@@H](C)CO)C[C@@H]2C)cc1	nt	nt	1	1
COc1ccc(C(=O)c2ccsc2N)cc1	-4	8.6*	nt	1
COCC(=O)N(C)C[C@@H]1Oc2cc(-c3ccccc3F)ccc2S(=O)(=O)N([C@@H](C)CO)C[C@H]1C	nt	nt	-1	-2
Cn1nc([N+](=O)[O-])c(C(C#N)c2nc3ccccc3n2C)c(Cl)c1=O (configuration not stated)	-6	12*	nt	nt
Cc1ccc2c(c1)c(C)cc[n+]2Cc1ccccc1	-7	1	2	nt
NC(=O)c1ccccc1NCC(=O)c1ccc(Cl)cc1	57*	0	nt	1
CC1(c2ccc(OC(F)F)cc2)NC(=O)N(CC(=O)Nc2ccc3[nH]c(=O)[nH]c3c2)C1=O (configuration not stated)	-3	12*	1	3
C/C=C/c1ccc([C@H]2[C@@H](CO)N(C(=O)c3ccccc3)C23CN(C(C)=O)C3)cc1	nt	nt	nt	0
Fc1ccc2[nH]c3c(N4CCc5ccccc5C4)ncnc3c2c1	-5	1	3	1
COc1cc(/C=C2\CCCc3c2nc2ccccc2c3C(=O)O)cc(Br)c1O	1	12*	0	-19
COc1[nH]c(/N=C/c2ccccc2)c(C#N)c1C#N	3	28*	nt	nt
CCOC(=O)c1sc2nc(OCCN3CCOCC3)cc(C)c2c1N	nt	nt	nt	12*
Cn1c(=O)c2c(nc(N3CCOCC3)n2CCSc2ncccn2)n(C)c1=O	-3	1	-4	17*
Oc1ccccc1Oc1c(F)c(F)nc(N2CCCC2)c1F	-4	21*	6	1
O=C(N/N=C/c1cccc(OC(=O)c2ccccc2Cl)c1)c1cccnc1	20	-22	50*	0
C[C@H]1CN([C@@H](C)CO)C(=O)c2cc(-c3cccc(F)c3)cnc2O[C@@H]1CN(C)C	nt	nt	-1	0
C[C@@H]1CN([C@@H](C)CO)C(=O)c2cc(N(C)C)ccc2O[C@H]1CN(C)C(=O)Nc1ccc2c(c1)OCO2	nt	nt	0	-1
C/C(=N\Nc1ccc(C(=O)O)cc1)c1ccc2c(c1)Nc1ccccc1S2	-5	20*	7	2
SMILES	Y pestis TopoI	FadD28 binding	BioA inh	TcdB inh
N#Cc1c(N2CCCC(O)C2)nc(N)c2c(N)nc3c(c12)CC(=O)N3C12CC3CC(CC(C3)C1)C2 (configuration not stated)	-6	25*	-4	nt
c1ccc(-c2nnc(OCC3CCCO3)c3ccccc23)cc1 (configuration not stated)	15	1	7	11*
COCC(=O)N1CC[C@@H]2[C@H]1c1cc(-c3ccc(OC)cc3)ccc1N(C)[C@H]2CO	nt	nt	2	17*
CCNC(=O)C[C@H]1CC[C@@H]2[C@H](COc3ccc(NC(=O)c4ccc5c(c4)OCO5)cc3C(=O)N2C)O1	nt	nt	5	13*
CN1c2ccc(-c3ccccc3)cc2[C@@H]2[C@@H](CCN2C(=O)CN2CCOCC2)[C@@H]1CO	nt	nt	5	12*
CCOc1ccc2c(ccc(/C=C/c3cc(C)c4cccnc4c3O)[n+]2C)c1	-42	16*	nt	nt
CC(C)(C)[C@@H]1C=C(C(=O)NCc2nc3ccccc3[nH]2)O[C@H](OCc2ccc(CO)cc2)C1	nt	nt	nt	0
CC(=O)Nc1ccc(NC(=O)Cc2ccc(S(=O)(=O)N3CCCCC3)cc2)cc1	-5	-1	-3	13*
COc1ccc(-n2c(C)cc(C(=O)Cn3nc(C(=O)O)c4ccccc4c3=O)c2C)cc1	-1	-3	nt	nt
O=C(C[C@H]1C[C@H]2c3cc(NC(=O)C4CCC4)ccc3O[C@H]2[C@@H](CO)O1)NCCc1ccccc1	nt	nt	0	-2
CCCNC(=O)Nc1ccc2c(c1)OC[C@H](C)N(CCC)C[C@H](C)[C@@H](OC)CN(C)C2=O	nt	nt	5	0
CCN(CC)C(=O)C1(P(=O)(c2ccccc2)c2ccccc2)CCC1	-2	-1	0	1
CN(C)CC(=O)Nc1ccc2c(c1)[C@@H]1C[C@@H](CC(=O)NCc3ccc(-c4ccccc4)cc3)O[C@@H](CO)[C@@H]1O2	nt	nt	2	0
CCc1cccc2c(C(=O)COC(=O)c3ccc([N+](=O)[O-])s3)c[nH]c12	-29	33*	nt	0
COc1ccc(S(=O)(=O)N(C)C[C@H]2OCCCC[C@H](C)Oc3ccc(NC(=O)Nc4ccc5c(c4)OCO5)cc3C(=O)N([C@H](C)CO)C[C@@H]2C)cc1	nt	nt	-2	1
CCCn1c(C(O)c2cc(OC)c(OC)c(OC)c2)nc2ccccc21 (configuration not stated)	-4	-1	8	-1
O=S(=O)(c1ccccc1F)N1CCCCN2[C@@H](CO)[C@@H](c3ccc(-c4cncnc4)cc3)[C@@H]2C1	nt	nt	0	nt
FC(F)(F)c1cc(CCN2CCNC[C@H]2Cc2cccc3ccccc23)cc(C(F)(F)F)c1	-15	-26	-2	11*
O=C(N/N=C/c1ccc(O)c(O)c1)C1CC1	-6	0	-2	16*
O=c1c2ccccc2oc2ccc(NCCCN3CCOCC3)cc12	1	-3	12	13*
Oc1ccc(/C=N/Nc2ccnc3cc(Cl)ccc23)c(O)c1O	-38	1	-1	1
O=[N+]([O-])c1ccc2nc(-c3ccc(Cl)cc3)[nH]c2c1	-26	-12	nt	5
Oc1ccc(/C=N/Nc2ncnc3nc[nH]c23)cc1	-11	-1	-1	10*
C=CCN=c1scc(C)n1/N=C/c1ccc(O)c(O)c1	-4	2	nt	15*
Cc1ccc(CNC(=O)c2ccc(NC(=O)C3=CSCCO3)cc2)cc1	11	-3	0	1
SMILES	Y pestis TopoI	FadD28 binding	BioA inh	TcdB inh
CC(C)NC(=O)N1CC[C@@H]2[C@@H](CO)N(C)c3ccc(-c4cccc(F)c4)cc3[C@@H]21	nt	nt	27	nt
CC(C)C(=O)N1CCN(c2nc(-c3ccc(Cl)cc3)cs2)CC1	53*	1	nt	nt
CN(C)S(=O)(=O)c1cc(NC(=O)CSc2ncc(C(F)(F)F)cc2Cl)ccc1Cl	3	13*	nt	nt
CC(C)NC(=O)N1CC[C@@H]2[C@H]1c1cc(-c3ccc(F)cc3)ccc1N(C)[C@H]2CO	nt	nt	nt	12*
CCOc1cc(/C=C2\CN(C)C/C(=C\c3ccc(O)c(OCC)c3)C2=O)ccc1O	-2	-1	5	-6
Cc1ccc2c(c1)-c1c(cnn1CC(=O)NC(C)CCc1ccco1)CO2 (configuration not stated)	-12	-2	-7	11*
O=C(O)C(c1ccccc1)N1C(=O)/C(=C\c2ccc(-c3ccccc3Cl)o2)SC1=S (configuration not stated)	-1	11*	4	-1
COCCNC(=O)C[C@H]1CC[C@H](NC(=O)NC2CCCCC2)[C@@H](CO)O1	nt	nt	-2	0
